# Assay results reported in PubChem BioAssay (EPA / NIEHS).
# Calls of active or inactive are those of the source. How the source made its calls: active means hit-call score of the fitted dose curve at least 0.9, where 1 is the maximum; inactive means score below 0.9.
# Read-out: Interleukin-8 (IL8), CXCL8 (gene 3576)
# Assay: BSK_MyoF_IL8: BioMAP Diversity Plus: MyoF Assay for Interleukin-8 (IL8) Biomarker Activity (AID 2284261)
# Settings: primary human lung fibroblasts
# Outline: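 IL-8 quantified by ELISA after 24 h compound exposure of primary human lung fibroblasts. SRB staining of parallel cultures flagged cytotoxicity; DMSO served as baseline.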
row,SMILES,outcome
1,Nc1ccc(-c2ccc(N)c(N)c2)cc1N,inactive
2,O=c1[nH]c(Cl)c(Cl)cc1Cl,inactive
3,O=C(O)CCCc1ccc(N(CCCl)CCCl)cc1,inactive
4,COC(C)(C)CCC[C@H](C)C/C=C/C(C)=C/C(=O)OC(C)C,inactive
5,O=P1(NCCCl)OCCCN1CCCl (stereo unspecified),inactive
6,O=S(=O)(c1ccccc1)c1ccccc1,inactive
7,Clc1ccc(-c2ccccc2)cc1,inactive
8,Oc1cc(Cl)ccc1Cl,inactive

# Read-out: Decorin, DCN (gene 1634)
# Assay: BSK_MyoF_Decorin: BioMAP Diversity Plus: MyoF Assay for Decorin Biomarker Activity (AID 2284265)
# Settings: primary human lung fibroblasts
# Outline: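 Decorin protein was quantified by ELISA 24 h after chemical addition to primary human lung fibroblasts and analysed as increase over DMSO. Cytotoxicity was tracked in parallel cultures by SRB total-protein staining read at 560 nm.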
row,SMILES,outcome
1,Nc1ccc(-c2ccc(N)c(N)c2)cc1N,inactive
2,O=c1[nH]c(Cl)c(Cl)cc1Cl,inactive
3,O=C(O)CCCc1ccc(N(CCCl)CCCl)cc1,inactive
4,COC(C)(C)CCC[C@H](C)C/C=C/C(C)=C/C(=O)OC(C)C,inactive
5,O=P1(NCCCl)OCCCN1CCCl (stereo unspecified),inactive
6,O=S(=O)(c1ccccc1)c1ccccc1,inactive
7,Clc1ccc(-c2ccccc2)cc1,inactive
8,Oc1cc(Cl)ccc1Cl,inactive
